NPC1 prom act: NPC1 promoter activation; Huh7 NPC1 promoter luciferase reporter, 24 h; Potency, µM (highest dose often 9.22 µM), for the others: top-dose activation, hits mostly activators; hit rate 2.4% among 320,000; AID 485313; also: % of control where 0% means no effect; nearly all actives have a fitted effect of over 60% in size
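NPC1 promoter–luciferase Huh7 cells; 24 h compound; luminescence.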
Rab9 prom act: Rab9 promoter activation. hit rate 2.8% among 320,000. Huh7 Rab9 promoter-luciferase reporter, luminescence, 24 h. Potency, µM (doses to about 9.22 µM), without a hit: top-dose activation, negative = inhibition, most hits filed as activators. AID 485297; also: % of control where 0% means no effect; nearly all actives have a fitted effect of over 60% in size
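Using Huh7 cells stably transfected with Rab9 promoter–luciferase, compounds were incubated 24 h at 37 °C, 5% CO2; luciferase luminescence was read 10 min after reagent addition.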
ELG1 genotoxic: genotoxicity induction in ELG1-luciferase HEK293T cells. AID 504466. Potency, µM (doses to about 46 µM), inactives show at the highest dose activity change, positive = activation, hits mostly activators. hit rate 1.3% among 330,000. HEK293T ELG1-luciferase reporter, luminescence, 16 h; also: % of control where 0% means no effect; nearly all actives have a fitted effect of over 60% in size
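Luminescence read-out: rising ELG1-luciferase signal, reflecting elevated ELG1 protein under genetic stress, flags genotoxic compounds. Cells were treated for 16 hr at 37 °C before ONE-Glo detection.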
FLuc counter: counter-screen for miR-21 project: firefly luciferase inhibitors or activators. P08659. purified FLuc, Km substrates, luminescence inhibition. Potency, µM (top dose mostly 57.5 µM), without a hit: top-dose activity change, negative = inhibition, actives largely listed as inhibitors. hit rate 6.9% among 360,000. AID 588342;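 also: plate controls were vehicle for no effect and reference inhibitor for full effect; nearly all actives have a fitted effect of over 55% in size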
Target sequence (P08659 whole entry, looked up): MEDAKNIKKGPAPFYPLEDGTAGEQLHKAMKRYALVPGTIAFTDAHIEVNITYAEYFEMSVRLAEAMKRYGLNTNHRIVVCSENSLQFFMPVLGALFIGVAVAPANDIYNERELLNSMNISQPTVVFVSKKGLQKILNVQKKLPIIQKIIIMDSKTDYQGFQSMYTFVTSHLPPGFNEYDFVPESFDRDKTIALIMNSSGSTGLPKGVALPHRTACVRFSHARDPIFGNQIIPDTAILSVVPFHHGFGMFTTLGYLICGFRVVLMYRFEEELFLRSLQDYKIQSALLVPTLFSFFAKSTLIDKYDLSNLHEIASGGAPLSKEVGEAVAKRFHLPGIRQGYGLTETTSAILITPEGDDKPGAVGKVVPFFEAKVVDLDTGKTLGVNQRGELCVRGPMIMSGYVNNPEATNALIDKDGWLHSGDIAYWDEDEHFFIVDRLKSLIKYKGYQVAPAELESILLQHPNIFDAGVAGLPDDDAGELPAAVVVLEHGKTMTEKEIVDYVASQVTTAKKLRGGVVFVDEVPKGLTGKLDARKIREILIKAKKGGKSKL
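Purified P. pyralis luciferase, 10 nM final, with Km-level 10 uM D-luciferin and 10 uM ATP in 50 mM Tris acetate pH 7.5, 10 mM Mg acetate, 0.01% Tween-20, 0.05% BSA; 6-point qHTS titration about 60 µM downward; luminescence read.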
SMN2 splice up: enhancers of SMN2 splice variant expression; HEK293 SMN2-luciferase splicing reporter, luminescence, 30-36 h; hit rate 2.8% among 210,000; AID 1458; Potency, µM (highest dose often 46.1 µM), for inactives: at the top dose activity change, positive = activation, actives largely listed as activators; also: % of control where 0% means no effect; nearly all actives have a fitted effect of over 55% in size
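qHTS luciferase splicing reporter: luminescence rises when SMN2 exon 7 is included in transfected HEK293 cells. Compound exposure lasted 30-36 h at 37C, with 4.5 mM final sodium butyrate as control, followed by a ONE-Glo read.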
p53 reactivator: mutant p53 re-activation in reporter cells | H1299 p53-A138V BP100-luciferase reporter, luminescence, 24 h | Potency, µM (doses to about 92.2 µM), for the others: at the highest dose activity change, positive = activation, actives largely listed as activators | hit rate 0.063% among 320,000 | AID 504706; also: % of control where 0% means no effect; nearly all actives have a fitted effect of over 45% in size
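H1299 (p53-null), stable ts p53-A138V + BP100-Luc; 1000 cells/well, Opti-MEM/10% FBS; cpd 4 pt, 1:5; 24 h, 37 deg C, 5% CO2; detection reagent 10 min RT; luminescence.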
The depositor's hits bear a star; ? = inconclusive; . = no result given; [ ] = another dose, or the depositor's remark. Hits are enriched below; roughly 7.3% of the tested compounds scored in any of these assays. Calls follow the shape of the dose curve; as a rule, active = well fitted curve in the direction sought with a large enough effect; inconclusive = small, poorly fitted or top-dose-only effect, or another doubt; inactive = no such curve, though single readings can be large; an effect the other way counts as inactive or inconclusive. Potency is read from the fitted curve at half-maximal effect.

SMILES | NPC1 prom act | Rab9 prom act | ELG1 genotoxic | FLuc counter | SMN2 splice up | p53 reactivator
Cc1nn(-c2ccccc2)c(-n2cccc2)c1C(=O)NCCCN1CCN(c2ccccc2F)CC1 | . | . | . | -9.0% | -14.2% | .
Cc1occc1C(=O)N/N=C/C=C/c1ccccc1[N+](=O)[O-] | 2.1% | -2.0% | 5.8% | ? | -10.9% | 9.5%
CCn1cc(C(=O)N2CCN(c3cccc(Cl)c3)CC2)c(=O)c2cc(S(=O)(=O)N3CCOCC3)ccc21 | . | . | . | -8.9% | 3.1% | .
Cc1ccc(N=C2NC(=O)CS2)cc1 | 1.1% | 4.9% | -0.2% | 4.7%[2.3 µM] | 46.5% | -5.3%
Nc1cc(C(=O)c2ccccc2)ccc1N1CCOCC1 | ? | 25.5% | 6.1% | 16.9µM* | ? | ?
CCCn1nnc(NC(=O)c2ccc(-c3ccccc3)cc2)n1 | 2.51µM* | 2.51µM* | ? | 9.53µM* | ? | 8.7%
COc1ccc(N(CC(=O)Nc2cc(Cl)ccc2OC)C2=NC3CS(=O)(=O)CC3S2)cc1 (configuration not stated) | -8.1% | -6.8% | -5.7% | -1.1% | . | 13.2%
Cc1ccc(NC(=O)c2ccc([N+](=O)[O-])cc2)cc1S(=O)(=O)N(C)C | ? | ? | -0.4% | ? | 0.9% | 3.3%
COc1ccc(-c2cc(C)no2)cc1S(=O)(=O)NCc1ccco1 | . | . | . | -10.0% | . | .
Cc1ccc(C(=O)COC(=O)c2cccc(NC(=O)c3ccc(Cl)cc3Cl)c2)cc1 | . | . | . | 0.849µM* | ? | .
COc1ccc(CNC(=O)COC(=O)c2[nH]c(C)c(C(C)=O)c2C)cc1OC | 1.7% | -2.0% | -1.4% | 10.3% | . | 6.2%
CS(=O)(=O)Nc1ccc(OCc2ccccc2)cc1 | ? | ? | 14.6µM* | 13.5µM* | ? | ?
CCc1ccc(-c2nc(SCC(=O)NC3CC3)n[nH]2)cc1 | -2.4% | 15.1% | ? | 13.5µM* | . | 1.8%
CC(/C=C1\SC(=S)N(CC(=O)N2CCN(c3ccccc3)CC2)C1=O)=C\c1ccccc1 | -2.4% | -5.2% | -1.7% | 1.0% | -0.7%[1.84 µM] | 6.2%
CC(=O)CCOC1CCCCO1 (configuration not stated) | . | . | . | . | -0.6% | .
COC(=O)c1ccc(NC(=O)c2ccc(NC(=O)c3ccco3)cc2)cc1 | 1.1% | 0.7% | -7.5% | 1.5% | . | -8.2%
O=C(NC1CC(=O)N(c2ccc(Cl)cc2)C1)c1cccs1 (configuration not stated) | . | . | . | -6.6% | . | .
CCc1ccc(OCc2nc(-c3ccccn3)no2)c(Br)c1 | 0.316µM* | 0.398µM* | ? | 0.536µM* | 0.501µM* | 9.5%
COc1cc(C(C#N)N2N=C(c3ccccc3)CC2c2ccccc2)ccc1O (configuration not stated) | 14.9% | 12.0% | ? | ? | -0.7% | 13.1%
COC(=O)c1sccc1NC(=O)/C=C/c1ccc(Cl)cc1Cl | ? | ? | ? | ? | 11.2µM* | ?
COC(=O)c1cc(=O)nc2sc(-c3ccccc3)nn12 | -4.2% | -1.9% | -1.1% | -0.6% | 3.9% | -13.6%
Cc1cc(C)c2c(N=NN3CCCCC3)[nH]nc2n1 | 20.1% | 22.9% | 17.3% | 19µM* | 1.0% | ?
Cc1nn2c(C)c(C(=O)NCc3cccc(Br)c3)cnc2c1-c1ccccc1 | . | . | . | -11.0% | . | .
O=C(CCC(=O)Nc1ccccc1)N/N=C/c1ccco1 | -0.7% | 3.4% | 0.9% | 3.3% | -21.5% | -6.8%
Cc1ccc(-c2nnc(Nc3ccc(C(=O)N(C)C)cc3)c3ccccc23)cc1S(=O)(=O)NCC1CCCO1 (configuration not stated) | 2.0% | 14.7% | -5.1% | 10.7µM* | 5.5% | 15.8%
SMILES | NPC1 prom act | Rab9 prom act | ELG1 genotoxic | FLuc counter | SMN2 splice up | p53 reactivator
COc1cccc(C2C(C(=O)Nc3cccnc3)=C(C)Nc3nc(SCc4ccccc4)nn32)c1 (configuration not stated) | . | . | . | -0.1% | -2.8% | .
COc1ccc(N2CC(NC(=O)c3ccc4c(c3)OCO4)CC2=O)cc1 (configuration not stated) | . | . | . | -2.4% | . | .
CC1CCN(Cc2nc(-c3ccccc3)no2)CC1 | 2.82µM* | 2.82µM* | 5.17µM* | 12µM* | . | ?
Cc1ccc(CCNC(=O)CN(c2ccc(C(C)C)cc2)S(=O)(=O)c2c(C)nn(C)c2C)cc1 | . | . | . | 0.3% | -12.1% | .
O=C1OCCC1Sc1nnc(-c2ccc(Br)cc2)o1 (configuration not stated) | -0.1% | -4.8% | -1.8% | 6.01µM* | -1.6% | -6.7%
CC(=O)Nc1cccc(NC(=O)COc2ccc3c(c2)OCO3)c1 | 4.8% | 27.5% | 9.0% | 9.53µM* | . | ?
C=CCSc1nsc(NC(=O)Nc2ccc(F)cc2)n1 | -15.1% | -27.4% | -3.1% | 23.9µM* | . | 4.9%
COc1cccc(N(Cc2nnc3n2CCCCC3)C(=O)Nc2cccc(Cl)c2)c1 | . | . | . | -4.7% | . | .
CCN(CC)S(=O)(=O)c1ccc2oc(C(=O)NCCCN3CCOCC3)c(C)c2c1 | 8.4% | 0.1% | -0.4% | -2.8% | -11.1% | -2.6%
O=C(NCc1ccc2c(c1)OCO2)c1ccc2c(c1)N(Cc1ccccc1F)C(=O)c1ccccc1S2=O (configuration not stated) | . | . | . | 2.7% | 16.2% | .
COc1ccc(CCNc2nc3c(-c4cccc(C)c4)nnn3c3ccccc23)cc1OC | . | . | . | -3.7% | 1.4% | .
CCOc1ccc2nc(N3CCC(C(=O)N4CCN(c5ccccn5)CC4)CC3)sc2c1 | -0.8% | -14.8% | 7.31µM* | 10.7µM* | -86.4% | -2.4%
COc1cccc(NC(=O)c2c(C)nn(-c3ccccc3)c2Cl)c1 | 17.8% | ? | 0.5% | 16.9µM* | . | .
CCN1C(=O)c2cccc3c(S(=O)(=O)NCC4CCCO4)ccc1c23 (configuration not stated) | -0.4% | -2.3% | 14.6µM* | -1.2% | . | -4.0%
Cn1c(=O)c2c(nc(NCc3ccc4c(c3)OCO4)n2C)n(C)c1=O | -0.9% | -1.3% | -1.9% | 0.6% | 31.6µM* | 2.1%
O=c1cccccc1NN=C1CCCCC1 | 12.2% | 9.6% | 16.7% | 12µM* | . | ?
Cc1cccc(C(=O)NNC(=O)c2csc(N3CCOCC3)n2)c1C | 1.2% | 1.3% | -2.2% | -14.0% | . | 3.1%
COc1ccc(OC)c(/C=N/N(C)c2ccccc2)c1 | ? | 3.55µM* | 5.8µM* | 10.7µM* | ? | ?
COc1ccc(N=C2S/C(=C\c3cc(C)n(C)c3C)C(=O)N2CC(C)C)cc1 | -0.3% | -2.4% | -4.7% | -4.1% | -3.1% | -8.4%
O=C(/C=C/Nc1ccc(F)c(Cl)c1)c1ccco1 | 0.6% | -0.4% | 4.11µM* | 5.36µM* | ? | ?
Cc1ccc(NC(=O)Cn2c(=O)n(-c3ccccc3)c(=O)c3ccc(C(=O)NCc4ccc5c(c4)OCO5)cc32)c(C)c1 | . | . | . | -0.4% | -14.5% | .
COc1ccccc1N1CCN(C(=O)c2ccc(-c3ccc(Cl)cc3)o2)CC1 | -42.4% | -40.2% | -1.9% | ? | . | 9.0%
COc1ccc(NC(=O)N2CCc3c(sc4c3CCCC4)C2c2ccc(F)cc2)cc1 (configuration not stated) | . | . | . | -3.6% | . | .
NC(=S)NCCC[C@H](N)C(=O)O | 10.4%[46.1 µM] | 0.0%[46.1 µM] | . | . | -2.2% | .
Cc1ccc(CSc2nc3cccnc3n2Cc2ccc(C(=O)NCc3ccco3)cc2)cc1 | . | . | . | 0.601µM* | . | .
